Active and inactive are the calls of the source.
How the values were obtained:
[1] = system: PRMT1 (protein arginine N-methyltransferase 1); assay: PRMT1 binders on small-molecule microarrays, primary screen, biochemical, small-molecule microarray, 635 nm fluorescence (AID 1088); conditions: small-molecule microarray binding, higher = more signal;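 further: binding of Prmt1 protein to compounds spotted on small-molecule microarray slides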
[2] = yeast growth modulation, basal conditions, primary screen, YJM789 clinical isolate, OD600, 24 h (AID 1089);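 further: growth of clinical yeast isolate S. cerevisiae YJM 789 seeded 1000 cells per well; test concentration not given here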; conditions: S. cerevisiae YJM789 growth, higher = more signal, called active from +8 up or from −8 down
[3] = fission yeast growth modulation, primary screen, strain 972, OD600, 24 h, no modulator (AID 1090);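 further: basal condition with compound alone and no growth modifier present; test concentration not given here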; conditions: S. pombe 972 growth, higher = more signal, called active from +8 up or from −8 down
[4] = S. cerevisiae growth modulation with rapamycin, primary screen, strain BY4716, OD600, 96 h (AID 1091); conditions: higher = more signal, called active from +8 up or from −8 down; further: test concentration not given here
[5] = biological target: Torsin-1A-interacting protein 2 (Homo sapiens) (UniProt Q8NFQ8); assay: LULL1 binders on small-molecule microarray, primary screen, cell lysate, human LULL1 lysate, 635/667 nm fluorescence (AID 1092); conditions: hLULL1 lysate binding, 635 nm fluorescence, higher = more signal;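 further: probe is lysate of COS7 cells overexpressing human LULL1; score merges per-feature 667 nm fluorescence with signal-to-noise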
[6] = E. coli growth modulation, two-sided OD650, primary screen, E. coli filamentation project, strain DRC41, 24 h (AID 1093); conditions: OD650, 24 h, higher = more signal, called active from +8 up or from −8 down;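 further: MC1000 strain lacking acrAB efflux and sulA so SOS filamentation is blocked; test concentration not given here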
[7] = small-molecule microarray binders of probe aLefty2, primary screen, biochemical, biotinylated probe, 635/667 nm fluorescence (AID 1094); conditions: higher = more signal;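 further: score merges spot fluorescence near 667 nm with spot signal-to-noise ratio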
[8] = system: Noggin (protein binding on small-molecule microarray); assay: Noggin binders on small-molecule microarray, primary screen, biochemical, 635/667 nm fluorescence (AID 1095); conditions: 635 nm fluorescence, higher = more signal;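 further: score merges 667 nm feature fluorescence with signal to noise over triplicate slides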
[9] = biological target: Neurogenic locus notch homolog protein 3 (Homo sapiens) (UniProt Q9UM47); assay: NOTCH3 binders on small-molecule microarray, primary screen, biochemical, 635/667 nm fluorescence (AID 1096); conditions: NOTCH3 binding, 635 nm fluorescence, higher = more signal
[10] = small-molecule microarray binders of probe aEGFR, primary screen, biochemical, biotinylated probe, 635/667 nm fluorescence (AID 1097); conditions: higher = more signal;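 further: probe is a biotinylated anti-EGFR antibody binding compounds printed on slides; score combines fluorescence near 667 nm and signal to noise of each spot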
[11] = system: Plasmodium falciparum Sir2 (PF13_0152, Sir2A); assay: pfSir2 binders on small-molecule microarrays, primary screen, biochemical, small-molecule microarray, 635 nm fluorescence (AID 1098); conditions: small-molecule microarray binding, fluorescence 635 nm; higher = more signal;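 further: score merges spot fluorescence intensity with its signal-to-noise ratio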
[12] = small-molecule microarray binders of probe aDKK1, primary screen, biochemical, biotinylated probe, 635/667 nm fluorescence (AID 1099); conditions: higher = more signal;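 further: score merges 667nm spot fluorescence with signal to noise across triplicate slides; reference of the scale not given here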
[13] = small-molecule microarray binders of probe aCHRDL2, primary screen, biochemical, biotinylated probe, 635/667 nm fluorescence (AID 1100); conditions: higher = more signal
[14] = splicing luciferase reporter signal modulators, primary screen, spliceosome inhibition project, cell-based, HEK293, splice +/- reporter (AID 1101); conditions: luminescence, 24 h, higher = more signal, called active from +8 up or from −8 down;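 further: HEK293 cells carrying a splicing-competent luciferase reporter gene; test concentration not given here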
[15] = biological target: Fibroblast growth factor 10 (Homo sapiens) (UniProt O15520); assay: FGF10 binders on small-molecule microarrays, primary screen, biochemical, small-molecule microarray, 635 nm fluorescence (AID 1102); conditions: FGF10 binding, fluorescence 635 nm, higher = more signal
[16] = system: glycogen synthase kinase-3 (GSK3A per assay name; protocol says GSK3B); assay: GSK3 binders on small-molecule microarrays, primary screen, biochemical, small-molecule microarray, 635 nm fluorescence, GSK3A (AID 1103); conditions: small-molecule microarray binding, fluorescence 635 nm; higher = more signal; further: the record names both GSK3A and GSK3B
[17] = biological target: Epidermal growth factor receptor (Homo sapiens) (UniProt P00533); assay: EGFR binders on small-molecule microarrays, primary screen, biochemical, small-molecule microarray, 635 nm fluorescence (AID 1104); conditions: EGFR binding, higher = more signal;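 further: score merges 667 nm emission intensity with spot signal to noise over triplicate slides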
[18] = biological target: Follistatin-related protein 3 (Homo sapiens) (UniProt O95633); assay: FSTL3 binders on small-molecule microarrays, primary screen, biochemical, small-molecule microarray, 635 nm fluorescence (AID 1105); conditions: FSTL3 binding, higher = more signal;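 further: score merges emission near 667 nm and signal to noise per printed spot across three slides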
[19] = biological target: Dickkopf-related protein 1 (Homo sapiens) (UniProt O94907); assay: DKK1 binders on small-molecule microarrays, primary screen, biochemical, small-molecule microarray, 635 nm fluorescence scan (AID 1106); conditions: DKK1 binding, higher = more signal;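 further: score merges emission near 667 nm with signal to noise over three replicate slides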
[20] = system: Inhibin beta A chain (activin A); assay: INHBA (activin A) binders on microarrays, primary screen, biochemical, small-molecule microarray, 635 nm fluorescence scan (AID 1107); conditions: small-molecule microarray binding, higher = more signal;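 further: mouse activin A protein probed at 4.33 µg/mL on printed slides; score merges bound-protein fluorescence near 667 nm with spot signal-to-noise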

Chain of Dickkopf-related protein 1 (Homo sapiens) (O94907 whole entry, looked up): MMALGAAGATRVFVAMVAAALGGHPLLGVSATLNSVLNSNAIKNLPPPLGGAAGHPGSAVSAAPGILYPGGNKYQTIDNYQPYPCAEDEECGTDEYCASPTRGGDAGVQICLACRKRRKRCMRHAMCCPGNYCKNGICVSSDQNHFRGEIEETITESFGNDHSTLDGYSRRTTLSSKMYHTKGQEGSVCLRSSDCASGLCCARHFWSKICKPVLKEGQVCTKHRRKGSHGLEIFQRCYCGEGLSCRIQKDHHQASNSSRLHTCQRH
Chain of Follistatin-related protein 3 (Homo sapiens) (O95633 whole entry, looked up): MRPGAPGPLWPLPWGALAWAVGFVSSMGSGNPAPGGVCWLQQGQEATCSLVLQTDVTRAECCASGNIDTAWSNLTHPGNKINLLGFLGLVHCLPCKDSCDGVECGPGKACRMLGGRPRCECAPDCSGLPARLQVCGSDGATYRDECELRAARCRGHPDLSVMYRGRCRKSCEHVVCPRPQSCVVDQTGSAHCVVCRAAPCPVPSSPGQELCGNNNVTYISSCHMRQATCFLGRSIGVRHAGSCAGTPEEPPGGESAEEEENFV
Chain of Fibroblast growth factor 10 (Homo sapiens) (O15520 whole entry, looked up): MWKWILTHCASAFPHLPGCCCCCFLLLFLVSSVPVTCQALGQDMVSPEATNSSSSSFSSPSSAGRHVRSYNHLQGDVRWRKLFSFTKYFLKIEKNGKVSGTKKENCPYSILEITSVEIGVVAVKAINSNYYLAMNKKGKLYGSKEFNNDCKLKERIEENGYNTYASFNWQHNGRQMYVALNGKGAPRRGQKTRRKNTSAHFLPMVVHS
Chain of Torsin-1A-interacting protein 2 (Homo sapiens) (Q8NFQ8 whole entry, looked up): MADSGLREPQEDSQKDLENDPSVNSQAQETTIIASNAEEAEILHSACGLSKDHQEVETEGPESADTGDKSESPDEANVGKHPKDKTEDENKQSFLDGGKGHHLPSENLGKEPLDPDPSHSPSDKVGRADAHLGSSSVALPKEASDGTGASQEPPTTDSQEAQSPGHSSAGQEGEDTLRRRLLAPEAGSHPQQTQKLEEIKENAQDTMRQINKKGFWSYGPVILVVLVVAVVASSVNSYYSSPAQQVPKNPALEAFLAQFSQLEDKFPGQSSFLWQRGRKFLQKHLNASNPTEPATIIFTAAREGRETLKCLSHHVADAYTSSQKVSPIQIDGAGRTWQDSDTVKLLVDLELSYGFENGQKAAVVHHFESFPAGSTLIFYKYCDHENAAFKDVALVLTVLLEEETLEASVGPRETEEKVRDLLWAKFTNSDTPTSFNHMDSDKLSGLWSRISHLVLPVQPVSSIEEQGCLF
Chain of Neurogenic locus notch homolog protein 3 (Homo sapiens) (Q9UM47 whole entry, looked up): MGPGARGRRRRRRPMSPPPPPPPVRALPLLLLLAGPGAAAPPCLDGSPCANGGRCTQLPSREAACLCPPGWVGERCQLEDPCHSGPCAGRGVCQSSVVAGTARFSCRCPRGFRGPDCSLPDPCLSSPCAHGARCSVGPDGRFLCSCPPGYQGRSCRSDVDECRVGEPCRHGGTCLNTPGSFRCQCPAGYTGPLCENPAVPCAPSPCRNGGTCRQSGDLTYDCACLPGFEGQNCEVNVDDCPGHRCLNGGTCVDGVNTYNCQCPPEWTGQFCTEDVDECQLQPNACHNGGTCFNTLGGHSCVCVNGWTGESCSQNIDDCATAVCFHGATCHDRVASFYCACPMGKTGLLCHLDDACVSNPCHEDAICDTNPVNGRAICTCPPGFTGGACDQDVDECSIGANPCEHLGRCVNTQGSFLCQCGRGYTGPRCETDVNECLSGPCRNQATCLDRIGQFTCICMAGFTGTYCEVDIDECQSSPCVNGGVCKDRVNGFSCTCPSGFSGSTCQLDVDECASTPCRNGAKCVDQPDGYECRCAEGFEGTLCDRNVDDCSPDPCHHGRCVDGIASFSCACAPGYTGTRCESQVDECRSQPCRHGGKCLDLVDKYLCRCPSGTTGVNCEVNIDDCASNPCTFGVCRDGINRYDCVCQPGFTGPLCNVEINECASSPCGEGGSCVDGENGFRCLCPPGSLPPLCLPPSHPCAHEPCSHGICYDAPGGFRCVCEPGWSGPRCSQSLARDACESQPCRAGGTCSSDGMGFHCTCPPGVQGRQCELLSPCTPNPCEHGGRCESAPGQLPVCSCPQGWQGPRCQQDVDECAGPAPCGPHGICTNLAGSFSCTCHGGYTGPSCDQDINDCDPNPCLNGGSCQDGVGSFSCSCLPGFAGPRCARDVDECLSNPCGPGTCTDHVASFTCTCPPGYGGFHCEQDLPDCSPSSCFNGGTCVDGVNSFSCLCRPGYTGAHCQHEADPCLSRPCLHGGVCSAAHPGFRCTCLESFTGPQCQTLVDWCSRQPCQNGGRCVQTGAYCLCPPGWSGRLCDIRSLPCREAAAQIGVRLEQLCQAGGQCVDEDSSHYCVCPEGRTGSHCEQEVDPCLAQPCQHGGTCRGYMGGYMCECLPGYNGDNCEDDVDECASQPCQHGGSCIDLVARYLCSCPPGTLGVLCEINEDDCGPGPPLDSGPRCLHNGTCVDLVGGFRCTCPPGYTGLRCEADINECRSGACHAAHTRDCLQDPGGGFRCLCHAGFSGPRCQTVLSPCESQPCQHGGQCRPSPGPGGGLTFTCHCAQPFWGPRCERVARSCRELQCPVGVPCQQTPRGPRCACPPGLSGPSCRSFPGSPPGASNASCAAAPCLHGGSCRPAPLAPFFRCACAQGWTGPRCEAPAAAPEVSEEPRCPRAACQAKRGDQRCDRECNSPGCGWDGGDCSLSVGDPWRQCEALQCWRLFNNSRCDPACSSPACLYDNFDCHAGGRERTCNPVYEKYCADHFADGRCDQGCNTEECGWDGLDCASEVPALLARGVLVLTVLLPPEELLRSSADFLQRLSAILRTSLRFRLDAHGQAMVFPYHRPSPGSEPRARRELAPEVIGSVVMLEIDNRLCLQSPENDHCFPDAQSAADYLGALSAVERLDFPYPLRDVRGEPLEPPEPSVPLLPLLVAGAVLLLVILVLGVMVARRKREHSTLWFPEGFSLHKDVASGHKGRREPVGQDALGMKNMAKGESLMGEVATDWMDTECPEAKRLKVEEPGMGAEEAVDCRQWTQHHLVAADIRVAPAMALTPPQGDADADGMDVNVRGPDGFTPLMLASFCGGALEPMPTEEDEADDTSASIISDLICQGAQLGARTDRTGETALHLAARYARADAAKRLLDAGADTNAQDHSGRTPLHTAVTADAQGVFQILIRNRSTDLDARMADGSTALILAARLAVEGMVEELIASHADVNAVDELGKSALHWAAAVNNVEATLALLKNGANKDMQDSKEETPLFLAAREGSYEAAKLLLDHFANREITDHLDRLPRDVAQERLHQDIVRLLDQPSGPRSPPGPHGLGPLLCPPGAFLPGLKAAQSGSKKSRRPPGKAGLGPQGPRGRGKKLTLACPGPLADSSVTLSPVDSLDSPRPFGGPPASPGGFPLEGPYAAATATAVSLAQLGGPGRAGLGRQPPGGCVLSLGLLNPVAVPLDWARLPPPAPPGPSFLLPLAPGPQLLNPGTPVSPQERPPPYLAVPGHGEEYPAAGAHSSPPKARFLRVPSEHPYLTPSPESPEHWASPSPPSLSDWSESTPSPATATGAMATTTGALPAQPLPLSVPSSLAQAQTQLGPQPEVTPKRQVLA
Chain of Epidermal growth factor receptor (Homo sapiens) (P00533 whole entry, looked up): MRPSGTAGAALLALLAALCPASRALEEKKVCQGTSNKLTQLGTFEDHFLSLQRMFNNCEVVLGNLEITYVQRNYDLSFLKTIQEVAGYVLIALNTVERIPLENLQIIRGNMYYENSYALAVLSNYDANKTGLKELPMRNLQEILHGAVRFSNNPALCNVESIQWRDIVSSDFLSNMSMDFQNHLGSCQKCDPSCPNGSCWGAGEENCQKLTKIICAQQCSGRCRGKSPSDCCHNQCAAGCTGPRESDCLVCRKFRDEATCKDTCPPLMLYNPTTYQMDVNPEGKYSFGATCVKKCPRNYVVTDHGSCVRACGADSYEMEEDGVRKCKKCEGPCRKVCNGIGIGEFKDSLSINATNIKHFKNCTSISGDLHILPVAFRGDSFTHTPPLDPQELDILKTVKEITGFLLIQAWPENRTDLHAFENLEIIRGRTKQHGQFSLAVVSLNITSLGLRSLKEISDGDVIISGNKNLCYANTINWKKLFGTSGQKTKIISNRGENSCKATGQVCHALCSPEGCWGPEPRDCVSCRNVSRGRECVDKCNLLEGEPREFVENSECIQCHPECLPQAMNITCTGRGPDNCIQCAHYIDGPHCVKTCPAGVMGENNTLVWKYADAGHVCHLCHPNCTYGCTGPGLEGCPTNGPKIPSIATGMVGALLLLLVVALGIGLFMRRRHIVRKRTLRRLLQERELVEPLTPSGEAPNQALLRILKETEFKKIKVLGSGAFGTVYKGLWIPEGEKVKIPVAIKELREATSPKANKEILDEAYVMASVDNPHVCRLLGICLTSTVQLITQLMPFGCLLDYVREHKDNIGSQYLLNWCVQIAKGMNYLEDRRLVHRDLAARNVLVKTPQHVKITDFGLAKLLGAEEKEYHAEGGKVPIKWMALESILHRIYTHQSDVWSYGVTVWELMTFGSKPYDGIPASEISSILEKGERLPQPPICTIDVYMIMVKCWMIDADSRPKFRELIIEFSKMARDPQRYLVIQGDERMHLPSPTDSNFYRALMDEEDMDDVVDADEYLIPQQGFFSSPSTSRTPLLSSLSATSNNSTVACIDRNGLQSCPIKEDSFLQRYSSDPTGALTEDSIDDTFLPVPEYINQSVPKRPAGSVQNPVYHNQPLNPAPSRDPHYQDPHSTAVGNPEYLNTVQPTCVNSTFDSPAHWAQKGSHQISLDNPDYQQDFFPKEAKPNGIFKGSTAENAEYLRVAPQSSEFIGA

SMILES | composite z-score [1] | z-score [2] | z-score [3] | z-score [4] | composite z-score [5] | z-score [6] | composite z-score [7] | composite z-score [8] | composite z-score [9] | composite z-score [10] | composite z-score [11] | composite z-score [12] | composite z-score [13] | z-score [14] | composite z-score [15] | composite z-score [16] | composite z-score [17] | composite z-score [18] | composite z-score [19] | composite z-score [20]
C=C(COC)/C(=C/C[C@H](OC(C)=O)c1ccc(OCCO)cc1)c1cc(C(=O)OC)ccc1OC | 1.53 | 0.092 (inactive) | -1.08 (inactive) | -0.656 (inactive) | 0.914 | 1.23 (inactive) | -0.119 | 1.68 | 0.794 | -0.126 | 1.38 | 0.0841 | -0.24 | -0.195 (inactive) | 1.48 | 0.416 | 0.148 | 0.924 | 0.468 | 0.72
COc1cccc(/C=C/C=O)c1 | 0.247 | 1.95 (inactive) | -13.2 (active) | -0.144 (inactive) | 0.205 | -0.283 (inactive) | 0.226 | 0.137 | 0.181 | 0.198 | -0.663 | 0.24 | -0.326 | 0.85 (inactive) | 0.393 | 0.0414 | 0.417 | 0.237 | 0.339 | -0.115
C=CCOC(=O)[C@H]1[C@@H]2C(=O)O[C@@H](c3ccccc3)[C@@H](c3ccccc3)N2[C@@H](c2ccc(OCCOC(=O)[C@@H]3C[C@@H]4C(=O)N5CCC[C@H]5C(=O)N4[C@@H]3c3ccc(O)cc3)cc2)[C@]12C(=O)Nc1ccc(I)cc12 | 1.42 | 0.882 (inactive) | 0.25 (inactive) | 2.77 (inactive) | 1.03 | -0.333 (inactive) | -0.138 | 0.674 | 0.169 | -0.194 | 0.637 | -0.102 | 0.357 | 0.431 (inactive) | 0.53 | 0.195 | 0.482 | 0.594 | 1.39 | 0.372
COC(=O)[C@@]1(Cc2ccccc2)[C@@H]2C(=CC(=O)[C@H]2CC(=O)C(=O)N(C)C)CN1C(=O)c1ccccc1 | 0.777 | -1.06 (inactive) | 0.378 (inactive) | -0.251 (inactive) | 3.22 | 0.844 (inactive) | 0.262 | -0.434 | 1.06 | 0.156 | 0.971 | 1.08 | 1.17 | 2.93 (inactive) | 0.473 | 0.982 | 0.159 | 0.471 | -0.465 | 1.25
COC(=O)[C@@]1(Cc2ccc(OC)cc2)[C@H]2c3cc(C(=O)N(C)C)n(C[C@H](O)CO)c3C[C@H]2CN1C(=O)c1ccccc1 | 0.0724 | 0.398 (inactive) | 0.251 (inactive) | 0.878 (inactive) | 2.92 | -1.02 (inactive) | 0.955 | -0.826 | 1.05 | 0.269 | 1.43 | 1.76 | 1.62 | -0.872 (inactive) | 0.376 | 0.0885 | -0.107 | 0.472 | -1.18 | 1.39
CO[C@]12C=C(Br)[C@@H](C[C@@H]1c1cccc(C)c1)[C@@]1(CO1)C2=O | 0.435 | -0.354 (inactive) | -5.17 (inactive) | -1.67 (inactive) | 0.469 | -0.0461 (inactive) | -0.145 | 0.569 | 0.537 | -0.115 | 1.53 | -0.306 | -0.284 | -0.258 (inactive) | 0.0635 | -0.207 | -0.14 | 0.261 | 0.0254 | 0.521
O=C(CS)NCCCCCCNC(=O)[C@H]1C[C@H]2C(=O)N[C@@H](Cc3ccccc3)C(=O)N2[C@H]1c1ccc(O)cc1 | 1.53 | 0.407 (inactive) | 1.1 (inactive) | 1.12 (inactive) | 1.91 | -0.0352 (inactive) | -0.316 | 0.405 | 0.635 | -0.105 | 1.67 | -0.249 | -0.0488 | -0.239 (inactive) | 1.39 | 0.992 | 0.0478 | 0.333 | 0.75 | -0.95
C=C[C@@H](COC(C)=O)N(C(=O)OC(C)(C)C)S(=O)(=O)c1ccc(Br)cc1 | 0.832 | -0.152 (inactive) | -1.54 (inactive) | -0.666 (inactive) | 0.519 | 0.411 (inactive) | 0.132 | 0.841 | 0.782 | 0.0709 | 0.732 | 0.311 | -0.152 | 0.446 (inactive) | 1.18 | 1.23 | 0.837 | 1.45 | 2.14 | 0.824
CCCCC=C[C@@H](NC(=O)c1ccc(-c2ccccc2)cc1)c1ccccc1 | 0.246 | 0.603 (inactive) | -1.45 (inactive) | -0.713 (inactive) | 2.44 | -0.444 (inactive) | 0.179 | -0.323 | 0.496 | -0.094 | 0.379 | 0.0006 | 0.087 | 2.94 (inactive) | 0.462 | 1.08 | 0.0139 | -0.203 | 0.381 | 0.183
